From PubChem BioAssay (NCATS) come the findings set out here.

Inconclusive results are not listed. Activity calls are given as the source filed them. Unless noted, calls follow the shape of the dose curve; as a rule, active = well fitted curve in the direction sought with a large enough effect; inconclusive = small, poorly fitted or top-dose-only effect, or another doubt; inactive = no such curve, though single readings can be large; an effect the other way counts as inactive or inconclusive.

Experiment [1] addresses Glucocorticoid receptor (Homo sapiens) (UniProt P04150). The experiment can be described thus: qHTS assay for small molecule agonists of glucocorticoid receptor signaling (AID 588532; active = well fitted curve in the direction sought with a large enough effect in the signal ratio, with a control signal flat; the % refers to the signal ratio;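 also: 100% = dexamethasone at 0.1 µM and 0% = DMSO only wells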). To be noted: HeLa MMTV-bla, beta-lactamase ratio, agonist, 18 h; stronger effect = higher value; percent of dexamethasone control, DMSO zero. The method in brief: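 HeLa GRE-bla reporter cells; 18 h compound exposure at 37 C; 2 h CCF4 loading at room temperature; fluorescence at 460 and 530 nm; EC50 by Hill equation.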

Experiment [2] has the same target. The experiment can be described thus: qHTS assay for small molecule antagonists of glucocorticoid receptor signaling (AID 588533; active = well fitted inhibition curve with a large enough effect in the signal ratio, with a control signal flat, not every such curve was filed as active; the % refers to the signal ratio; also: % is scaled to controls: 0 for no effect and ±100 for the full control effect). The following applies: HeLa MMTV-bla, GRE beta-lactamase ratio, antagonist mode, 18 h; series mostly up to 76.8 µM. The method in brief:
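Antagonist-mode qHTS: compound titrations added to GRE-bla HeLa cells, then dexamethasone 2 nM final; 18 h, 37 C. CCF4 FRET fluorescence normalized to dexamethasone and DMSO; IC50 from Hill fit.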
For orientation: qHTS replaces the single test concentration by a dilution series.

Experiment [3] can be described thus: qHTS assay for small molecule antagonists of peroxisome proliferator-activated receptor delta signaling (AID 588535; active = well fitted inhibition curve with a large enough effect in the signal ratio, with a control signal flat, not every such curve was filed as active; the % refers to the signal ratio;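 as to max response: cells co-treated with a PPAR-delta agonist as stimulator during compound exposure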). The following applies: HEK293T PPARd-UAS-bla, beta-lactamase FRET ratio, 18 h; 460 nm channel. In short, it runs like this:
(§1)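 Antagonist-mode beta-lactamase reporter (GeneBLAzer PPAR-delta-UAS-bla) in HEK293T cells, 2% charcoal/dextran FBS, 4000 cells/well. Compound titrations, 18 h at 37 C; CCF4 ratio read, IC50 and efficacy from Hill fits.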

Experiment [4] concerns the target Peroxisome proliferator-activated receptor delta (Homo sapiens) (UniProt Q03181). The experiment is described as above. To be noted: HEK293T PPARd-UAS-bla, beta-lactamase FRET ratio, 18 h; series mostly up to 76.7 µM. The method in brief: as §1
In experiment [5] the target is Retinoic acid receptor RXR-alpha (Homo sapiens) (UniProt P19793). The experiment can be described thus: qHTS assay for small molecule agonists of retinoid X receptor alpha signaling (AID 588544; calls by dose curve;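 also: 0% = DMSO basal wells and 100% = reference agonist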). The following applies: HEK293T RXRa-UAS-bla, beta-lactamase reporter, 18 h; series mostly up to 76.7 µM.
Experiment [6] is described as follows: qHTS assay for small molecule antagonists of retinoid X receptor alpha signaling (AID 588546; active = well fitted inhibition curve with a large enough effect in the signal ratio, with a control signal flat, not every such curve was filed as active; the % refers to the signal ratio;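 also: cells stimulated with 9-cis-retinoic acid as agonist; % is scaled to controls: 0 for no effect and ±100 for the full control effect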). The following applies: HEK293T RXRa-UAS-bla, beta-lactamase ratio, antagonist mode; measured here: W530 green channel, cytotoxicity proxy. In short, it runs like this: (§2)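 Beta-lactamase reporter inhibition, read as CCF4 fluorescence ratio (ex 405, em 460/530 nm) after 2 h at RT. HEK293T UAS-bla cells, 2500/well, were stimulated with 9-cis-RA at 500 or 100 nM final alongside test compound for 18 h at 37 C.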

Experiment [7] has as its target Retinoic acid receptor RXR-alpha (Homo sapiens) (UniProt P19793). The description is as above. To be noted: HEK293T RXRa-UAS-bla, beta-lactamase ratio, antagonist mode. In short, it runs like this: as §2
A short description of experiment [8]: qHTS assay for small molecule activators of the p53 signaling pathway (AID 651743; active = well fitted activation curve with a large enough effect in the signal ratio, not every such curve was filed as active; the % refers to the signal ratio; also: % of control where 0% means no effect). The following applies: HCT-116 p53RE-bla, beta-lactamase FRET ratio, 16 h; activation: stronger effect = higher value. The method in brief:
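p53RE-bla HCT-116 cells carrying a beta-lactamase reporter under p53 response elements were exposed to compounds for 16 hours at 37 C. Reporter activity read as fluorescence after 2 hours at room temperature with LiveBLAzer B/G FRET substrate.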

Experiment [9] in a line: qHTS assay for environmental chemicals that activate the Aryl hydrocarbon Receptor (AhR) signaling pathway (AID 651777). Also: % of control where 0% means no effect; nearly all actives have a fitted effect of over 15% in size. The following applies: 1A2-DRE human hepatoma cells, luciferase, 24 h; activation: stronger effect = higher value. In short, it runs like this:
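Luminescence (One-Glo, 30 min, room temperature) reports AhR-driven luciferase in stably transfected human hepatoma cells bearing DRE and CYP1A2 promoter. Cells (1,200/well) were treated with compound for 24 hr at 37 C in qHTS format.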

For experiment [10], the target named is Peroxisome proliferator-activated receptor alpha (Homo sapiens) (UniProt Q07869). The experiment in a line: qHTS assay for small molecule agonists of the peroxisome proliferator-activated receptor alpha (PPARalpha) signaling pathway (AID 651778). Also: potency is read from the fitted curve at half-maximal effect. As to max response: % of control where 0% means no effect. The following applies: PathHunter PPARalpha complementation, chemiluminescence, 6 h; max response: stronger effect = higher value. In short, it runs like this:
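Enzyme-fragment complementation assay in which ligand-bound PPARalpha translocates and forms an active enzyme that generates chemiluminescence. Cells were plated overnight, exposed to compound for 6 hr at 37 C, and then given detection reagent for 60 min at room temperature.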

Experiment [11] in a line: qHTS assay for small molecule agonists of the antioxidant response element (ARE) signaling pathway measured by Nrf2-dependant transcriptional activity (AID 720636; active = well fitted curve in the direction sought with a large enough effect in the repeat runs; an effect the other way counts as inactive or inconclusive; also: % of control where 0% means no effect). The following applies: ARE-luc HepG2, Nrf2 luciferase reporter, 16 h; series mostly up to 92.4 µM. The method in brief: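 Nrf2-dependent transcription read as ONE-Glo luciferase signal from ARE-luc HepG2 reporter cells after 16 hr compound treatment at 37 C, 5% CO2, in assay medium with 1% dialyzed FBS.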

The nature of experiment [12]: qHTS assay for small molecule agonists of the antioxidant response element (ARE) signaling pathway measured by Nrf2-dependant transcriptional activity - cell viability counter screen (AID 720653; active = well fitted curve in the direction sought with a large enough effect in the repeat runs; an effect the other way counts as inactive or inconclusive; also: % is scaled to controls: 0 for no effect and ±100 for the full control effect). To be noted: ARE-bla HepG2 viability, CellTiter-Glo ATP luminescence, 16 h; max response: stronger effect = lower value. In short, it runs like this:
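ARE-bla HepG2 cells treated with compounds for 16 h at 37C; this counter screen measures viability as intracellular ATP by CellTiter-Glo luminescence after 30 min at room temperature.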

The nature of experiment [13]: qHTS assay for cell viability of HEK293 cells (AID 743288). Also: % is scaled to controls: 0 for no effect and ±100 for the full control effect; nearly all actives have a fitted effect of over 50% in size. The following applies: ATP luminescence (CellTiter-Glo), 18 h; max response: stronger effect = lower value. In short, it runs like this:
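Total intracellular ATP, measured with a luciferase-coupled reagent, indicates the number of viable HEK293 cells. Exposure to test chemicals lasts 18 h at 37 C in 1,536-well format at 2,000 cells/well.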

Experiment [14] can be described thus: qHTS assay for cell viability of the p53RE-bla HCT-116 cell line (AID 743292). Also: % is scaled to controls: 0 for no effect and ±100 for the full control effect; nearly all actives have a fitted effect of over 55% in size. The following applies: p53RE-bla HCT-116 viability, ATP luminescence, 16 h; series mostly up to 95 µM. In short, it runs like this: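 ATP-based luminescent viability (CellTiter-Glo, 30 min RT) after 16 h compound treatment at 37 C of p53RE-bla HCT-116 cells, seeded at 4,000 cells/well and rested 5 h before dosing.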

For experiment [15], the target named is Nuclear receptor subfamily 1 group I member 2 (Rattus norvegicus) (UniProt Q9R1A7). The experiment can be described thus: qHTS assay for small molecule activators of the rat pregnane X receptor (rPXR) signaling pathway (AID 651751; call rule not given here; also: 0% is about no effect). The following applies: rPXR reporter cells, luciferase (One-Glo), 24 h.
Experiment [16] can be described thus: qHTS assay for small molecule activators of the human pregnane X receptor (PXR) signaling pathway (AID 720659; call rule not given here; also: 0% is about no effect). To be noted: DPX-2 HepG2 CYP3A4-luciferase, 24 h; series mostly up to 92.3 µM.
For experiment [17], the target named is Vitamin D3 receptor (Homo sapiens) (UniProt P11473). The experiment can be described thus: qHTS assay for small molecule antagonists of vitamin D receptor signaling (AID 588541; calls by dose curve;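 also: receptor activated by calcitriol during compound treatment; % is scaled to controls: 0 for no effect and ±100 for the full control effect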). The following applies: HEK293T VDR-UAS-bla, beta-lactamase ratio, antagonist mode; series mostly up to 76.7 µM. In short, it runs like this: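 VDR-UAS-bla HEK293T cells in 2% charcoal-stripped FBS were stimulated with 1-alpha,25-dihydroxyvitamin D3 (3 nM final) plus compound for 16 h at 37 C. The beta-lactamase CCF4 readout was normalized to 50 nM agonist and DMSO, and Hill fits gave IC50.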

The target is the same in experiment [18]. The experiment can be described thus: qHTS assay for small molecule agonists of vitamin D receptor signaling (AID 588543; calls by dose curve;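 also: 0% = DMSO basal and 100% = reference agonist control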). The following applies: HEK293T VDR-UAS-bla, beta-lactamase ratio, 16 h; series mostly up to 76.8 µM. In short, it runs like this:
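Agonist-mode beta-lactamase reporter: HEK293T VDR-UAS-bla cells in charcoal-stripped 2% FBS, compound series 16 h 37 C, CCF4 2 h RT. EC50 from Hill fit, scaled against DMSO and 50 nM calcitriol control.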

Experiment [19] deals with Thyroid hormone receptor beta (Homo sapiens) (UniProt P10828). The experiment can be described thus: qHTS assay for small molecule agonists of thyroid hormone receptor beta signaling (AID 588545; calls by dose curve). The following applies: TR-UAS-bla GripTite HEK 293, beta-lactamase ratio, agonist mode, 18 h; series mostly up to 76.7 µM. In short, it runs like this: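 Agonist activity was read as beta-lactamase CCF4 fluorescence (405 ex, 460/530 em), scaled between DMSO (0%) and 10 nM T3 (100%), then Hill-fitted for EC50 and efficacy. HEK 293 TR-UAS-bla cells in 2% charcoal/dextran FBS medium were exposed 18 h at 37 C.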

The nature of experiment [20]: qHTS assay for small molecule activators of the nuclear factor-kappa B (NF-kB) signaling pathway (AID 651749; active = well fitted activation curve with a large enough effect in the signal ratio; the % refers to the signal ratio; also: % of control where 0% means no effect). To be noted: NF-kB-bla ME-180 cells, beta-lactamase FRET ratio, 16 h; activation: stronger effect = higher value. The method in brief: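 NF-kB-bla ME-180 cells carrying a beta-lactamase reporter under an NF-kB response element, 2,000 cells/well, exposed to compound for 16 hr at 37C; FRET-based beta-lactamase fluorescence read-out of pathway activation.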

Sequence of Peroxisome proliferator-activated receptor alpha (Homo sapiens) (Q07869 whole entry, looked up, the tested form may be a part): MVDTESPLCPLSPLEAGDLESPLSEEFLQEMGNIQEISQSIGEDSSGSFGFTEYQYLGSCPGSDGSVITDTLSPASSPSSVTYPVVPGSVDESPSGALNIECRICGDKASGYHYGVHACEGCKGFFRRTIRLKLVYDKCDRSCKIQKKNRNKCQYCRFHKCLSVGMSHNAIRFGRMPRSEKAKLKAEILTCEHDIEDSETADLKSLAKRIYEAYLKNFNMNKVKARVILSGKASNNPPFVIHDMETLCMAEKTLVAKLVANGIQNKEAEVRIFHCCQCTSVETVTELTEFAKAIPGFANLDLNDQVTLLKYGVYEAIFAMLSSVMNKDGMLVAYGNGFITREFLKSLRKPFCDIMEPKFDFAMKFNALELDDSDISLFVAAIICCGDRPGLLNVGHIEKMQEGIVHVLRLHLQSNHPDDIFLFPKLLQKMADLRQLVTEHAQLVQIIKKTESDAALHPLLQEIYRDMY
Sequence of Retinoic acid receptor RXR-alpha (Homo sapiens) (P19793 whole entry, looked up): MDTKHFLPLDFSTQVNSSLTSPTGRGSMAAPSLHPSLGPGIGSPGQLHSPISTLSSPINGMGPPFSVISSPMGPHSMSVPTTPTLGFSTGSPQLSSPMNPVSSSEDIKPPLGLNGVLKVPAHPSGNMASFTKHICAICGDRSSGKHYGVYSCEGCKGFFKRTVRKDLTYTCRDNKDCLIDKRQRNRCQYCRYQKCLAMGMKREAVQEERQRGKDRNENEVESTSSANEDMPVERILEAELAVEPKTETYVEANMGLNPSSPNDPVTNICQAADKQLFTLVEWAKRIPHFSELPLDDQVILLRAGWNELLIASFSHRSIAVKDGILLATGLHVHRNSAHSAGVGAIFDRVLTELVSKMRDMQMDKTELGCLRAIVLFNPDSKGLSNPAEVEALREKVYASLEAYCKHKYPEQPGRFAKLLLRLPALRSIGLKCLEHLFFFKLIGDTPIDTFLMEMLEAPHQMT
Sequence of Glucocorticoid receptor (Homo sapiens) (P04150 whole entry, looked up): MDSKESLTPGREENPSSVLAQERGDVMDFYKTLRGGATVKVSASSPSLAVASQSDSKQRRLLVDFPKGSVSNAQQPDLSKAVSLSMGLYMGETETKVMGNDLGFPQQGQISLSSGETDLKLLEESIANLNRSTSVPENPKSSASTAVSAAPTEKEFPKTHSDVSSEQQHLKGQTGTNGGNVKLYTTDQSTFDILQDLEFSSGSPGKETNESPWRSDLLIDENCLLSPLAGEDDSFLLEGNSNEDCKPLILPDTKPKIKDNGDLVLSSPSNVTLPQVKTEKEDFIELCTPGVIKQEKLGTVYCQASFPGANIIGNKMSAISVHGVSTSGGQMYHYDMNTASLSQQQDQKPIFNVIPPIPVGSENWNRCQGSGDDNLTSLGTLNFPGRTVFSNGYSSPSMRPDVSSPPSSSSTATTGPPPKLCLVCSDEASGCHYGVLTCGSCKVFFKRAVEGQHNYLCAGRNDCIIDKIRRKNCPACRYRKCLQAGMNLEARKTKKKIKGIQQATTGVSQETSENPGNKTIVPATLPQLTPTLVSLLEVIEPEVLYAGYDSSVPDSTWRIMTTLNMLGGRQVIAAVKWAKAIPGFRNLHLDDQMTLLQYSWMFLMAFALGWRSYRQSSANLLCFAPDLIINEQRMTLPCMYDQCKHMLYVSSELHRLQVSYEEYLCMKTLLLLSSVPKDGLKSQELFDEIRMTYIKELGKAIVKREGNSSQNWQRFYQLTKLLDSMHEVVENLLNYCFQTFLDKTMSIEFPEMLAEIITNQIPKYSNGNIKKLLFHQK
Sequence of Nuclear receptor subfamily 1 group I member 2 (Rattus norvegicus) (Q9R1A7 whole entry, looked up): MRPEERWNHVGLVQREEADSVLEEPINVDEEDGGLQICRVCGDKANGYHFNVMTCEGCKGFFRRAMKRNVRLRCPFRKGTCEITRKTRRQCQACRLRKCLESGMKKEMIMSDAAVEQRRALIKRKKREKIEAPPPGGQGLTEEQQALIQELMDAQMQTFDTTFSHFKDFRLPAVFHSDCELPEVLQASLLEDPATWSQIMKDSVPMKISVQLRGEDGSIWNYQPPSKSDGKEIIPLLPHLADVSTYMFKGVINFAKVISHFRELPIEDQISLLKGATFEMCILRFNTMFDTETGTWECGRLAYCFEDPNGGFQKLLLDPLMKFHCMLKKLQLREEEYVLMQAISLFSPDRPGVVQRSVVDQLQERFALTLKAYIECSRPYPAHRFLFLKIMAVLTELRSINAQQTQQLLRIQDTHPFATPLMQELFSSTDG
Sequence of Thyroid hormone receptor beta (Homo sapiens) (P10828 whole entry, looked up): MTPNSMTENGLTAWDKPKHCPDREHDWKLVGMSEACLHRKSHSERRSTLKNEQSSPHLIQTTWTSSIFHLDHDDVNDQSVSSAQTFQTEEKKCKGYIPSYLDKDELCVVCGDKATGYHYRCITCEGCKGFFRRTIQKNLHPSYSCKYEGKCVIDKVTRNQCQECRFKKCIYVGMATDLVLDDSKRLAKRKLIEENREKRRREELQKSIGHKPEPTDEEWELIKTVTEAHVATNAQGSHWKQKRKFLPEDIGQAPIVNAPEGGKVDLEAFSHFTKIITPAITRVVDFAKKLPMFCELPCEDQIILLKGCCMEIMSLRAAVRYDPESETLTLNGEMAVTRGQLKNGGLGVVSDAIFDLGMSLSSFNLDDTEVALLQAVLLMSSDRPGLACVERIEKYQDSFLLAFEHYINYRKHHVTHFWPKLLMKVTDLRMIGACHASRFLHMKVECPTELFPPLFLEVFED
Sequence of Peroxisome proliferator-activated receptor delta (Homo sapiens) (Q03181 whole entry, looked up): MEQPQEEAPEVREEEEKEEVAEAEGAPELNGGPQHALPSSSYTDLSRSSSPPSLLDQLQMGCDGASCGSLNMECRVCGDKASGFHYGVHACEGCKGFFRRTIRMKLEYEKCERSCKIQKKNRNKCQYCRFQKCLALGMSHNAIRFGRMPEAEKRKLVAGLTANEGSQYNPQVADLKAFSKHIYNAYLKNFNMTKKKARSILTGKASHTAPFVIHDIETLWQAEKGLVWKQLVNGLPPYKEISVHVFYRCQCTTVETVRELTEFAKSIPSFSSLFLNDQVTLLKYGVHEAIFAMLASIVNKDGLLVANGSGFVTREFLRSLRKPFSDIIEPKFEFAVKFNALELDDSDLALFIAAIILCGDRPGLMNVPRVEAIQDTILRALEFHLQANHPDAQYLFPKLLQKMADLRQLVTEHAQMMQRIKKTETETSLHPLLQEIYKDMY
Sequence of Vitamin D3 receptor (Homo sapiens) (P11473 whole entry, looked up): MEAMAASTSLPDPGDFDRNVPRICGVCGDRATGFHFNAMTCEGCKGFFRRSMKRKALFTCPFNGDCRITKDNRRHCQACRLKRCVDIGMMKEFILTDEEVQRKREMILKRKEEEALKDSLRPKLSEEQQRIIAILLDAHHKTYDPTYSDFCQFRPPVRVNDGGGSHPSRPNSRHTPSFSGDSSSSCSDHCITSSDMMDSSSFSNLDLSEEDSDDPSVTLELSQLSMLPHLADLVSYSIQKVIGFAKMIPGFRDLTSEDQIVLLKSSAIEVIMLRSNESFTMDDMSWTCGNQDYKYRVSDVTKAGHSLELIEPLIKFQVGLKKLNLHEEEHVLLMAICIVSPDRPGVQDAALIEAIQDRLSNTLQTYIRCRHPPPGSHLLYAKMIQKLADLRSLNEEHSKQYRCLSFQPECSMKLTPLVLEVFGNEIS

As to `COCCOCCOCCO`, the activation in [1] was 2.13% (inactive); in experiment [8], 13.1% (inactive); in [9] it was -0.0316% (inactive). Further, the Potency entry in [2], in experiment [4], in experiment [5], in experiment [11] and in experiment [14] was “inactive” in each case. Further, the max response was 7.14% in [3]; -2.04% in [6]; 3.15% (inactive) in [7]; 0.508% (inactive) in experiment [10]; -1.82% (inactive) in experiment [12]; -7% (inactive) in [13]. Besides, in experiment [15], the max response was 1.8% (inactive). The call in [16] was inactive.

In the case of `C=C(C)C(=O)OCCOCCOCCOC(=O)C(=C)C`, the activation was 9.85% (inactive) in experiment [1], -4.46% (inactive) in [8], -1.62% (inactive) in experiment [20] and -1.22% (inactive) in experiment [9]. The Potency result in experiment [2], in experiment [17], in experiment [5], in [19], in experiment [11] and in experiment [14] was “inactive” in each case. The result in [18] and in experiment [16] was inactive. Further, the max response was 3.38% in experiment [6]; 4.6% (inactive) in experiment [7]; -0.929% (inactive) in experiment [10]; -16.9% (inactive) in experiment [12]; -8.3% (inactive) in [13]; -0.564% (inactive) in experiment [15].

With `CC(C)CC(C)(O)C#CC(C)(O)CC(C)C` (stereo unspecified), the activation in [1] was 4.46% (inactive); in [8], 1.9% (inactive); in experiment [20] it was -0.882% (inactive); in [9], 0.133% (inactive). The Potency result in experiment [2], in experiment [17], in experiment [5], in [19], in [11] and in [14] was “inactive” throughout. In [18], the result was inactive. For the same compound, the max response in [6] is -0.0198%; in [7], -21.9% (inactive); in experiment [12] it was -3.69% (inactive); in [13], -6.63% (inactive).

With `CCNc1nc(NC(C)CC)nc(OC)n1` (stereo unspecified), the activation was -21% (inactive) in experiment [1], -1.96% (inactive) in [8] and 2.63% (inactive) in [9]. In addition, the Potency result in [2], in experiment [17], in experiment [5], in experiment [19], in experiment [11] and in [14] was “inactive” throughout. In addition, the max response is -8.46% in experiment [6]; 5.06% (inactive) in experiment [10]; 16.1% (inactive) in [12]; -2.08% (inactive) in [13]; 1.4% (inactive) in [15]. For the same compound, in [16], the compound was called inactive.

With `CC(C)CCCCCCCCCCCCCCC(=O)O`, the activation was -9.44% (inactive) in [1], 1.15% (inactive) in experiment [8], -0.531% (inactive) in [20] and -2.9% (inactive) in experiment [9]. Further, the Potency entry in experiment [2], in experiment [4], in experiment [5], in experiment [19], in experiment [11] and in experiment [14] was “inactive” in each case. In addition, the max response is 7.35% in experiment [3]; -12.3% in experiment [6]; -25.1% (inactive) in experiment [7]; 4.34% (inactive) in experiment [12]; -0.822% (inactive) in experiment [13]; 1.88% (inactive) in experiment [15]. In experiment [10], the Potency was 39.8 µM (active). The call in experiment [16] was inactive.

As for `CCOC(=O)C(C)Oc1ccc(Oc2nc3ccc(Cl)cc3o2)cc1` (stereo unspecified), the activation in experiment [1] was 19.6% (inactive); in experiment [20], 2.54% (inactive); in experiment [9], 0.871% (inactive). Further, the Potency entry in experiment [2], in experiment [4], in [17] and in experiment [5] was “inactive” each time. The max response was -2.48% in experiment [3]; 26% (inactive) in [10]; 6.64% (inactive) in experiment [12]; 2.68% (inactive) in experiment [13]; -9.57% (inactive) in [15]. Also, the result in experiment [18] and in experiment [16] was inactive.
